The results in this text go back to paper PMC5540273 (PLoS ONE, 2017).

Experiment [1] deals with T1, DCAMKL2.
T1 construct: gene DCLK2
Particulars: concentration: 1 μM,replicates: in singlicate; n = 1.

In experiment [2] the test system is T2, DCAMKL3.
T2 construct: gene DCLK3
The conditions noted are these: concentration: 1 μM,replicates: in singlicate; n = 1.

For experiment [3], the system named is DDR1. Particulars: concentration: 1 μM,replicates: in singlicate; n = 1.
Experiment [4] has as its system DDR2. Particulars: concentration: 1 μM,replicates: in singlicate; n = 1.
Experiment [5] deals with T3, DLK.
T3 construct: gene MAP3K12
The conditions noted are these: concentration: 1 μM,replicates: in singlicate; n = 1.

The test system of experiment [6] is T4, DMPK2.
T4 construct: gene CDC42BPG
Particulars: concentration: 1 μM,replicates: in singlicate; n = 1.

The subject of experiment [7] is DMPK. Particulars: concentration: 1 μM,replicates: in singlicate; n = 1.
Experiment [8] deals with T5, DRAK1.
T5 construct: gene STK17A
The conditions noted are these: concentration: 1 μM,replicates: in singlicate; n = 1.

The subject of experiment [9] is T6, DRAK2.
T6 construct: gene STK17B
The conditions noted are these: concentration: 1 μM,replicates: in singlicate; n = 1.

Experiment [10] concerns DYRK1A. The conditions noted are these: concentration: 1 μM,replicates: in singlicate; n = 1.
Experiment [11] deals with DYRK1B. Particulars: n = 1.
Experiment [12] has as its system DYRK2. The conditions noted are these: concentration: 1 μM,replicates: in singlicate; n = 1.
Experiment [13] deals with EGFR. The conditions noted are these: concentration: 1 μM,replicates: in singlicate; n = 1.
Experiment [14] deals with EIF2AK1. Particulars: concentration: 1 μM,replicates: in singlicate; n = 1.
Experiment [15] concerns EPHA1. Particulars: concentration: 1 μM,replicates: in singlicate; n = 1.
The test system of experiment [16] is EPHA2. The conditions noted are these: concentration: 1 μM,replicates: in singlicate; n = 1.
The subject of experiment [17] is EPHA3. The conditions noted are these: concentration: 1 μM,replicates: in singlicate; n = 1.
For experiment [18], the system named is EPHA4. The conditions noted are these: concentration: 1 μM,replicates: in singlicate; n = 1.
The test system of experiment [19] is EPHA5. The conditions noted are these: concentration: 1 μM,replicates: in singlicate; n = 1.
Experiment [20] concerns EPHA6. Particulars: n = 1.
Setting [21] is: concentration: 1 μM,replicates: in singlicate.

Like-named read-outs stand apart in the source and are kept apart here.
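Also: KINOMEscan kinase panel screen.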

On to `O=C(Nc1n[nH]c2cc(-c3ccco3)ccc12)C1CC1` [SB-737447], for which the “%Inh” value is given as 1% in experiment [1]; 0% in [2]; 0% in experiment [3]; 0% in experiment [4]; 0% in [5]; 0% in experiment [6]. The “%Inh” value in [7] is on record as 0%; in experiment [8], 27%; in experiment [9], 0%; in [10], 16%; in [11] (setting [21]), 0%; in [12], 31%. The “%Inh” value in [13] was found to be 9%; in [14] it was 0%; in [15], 0%; in experiment [16] it was 10%; in [17], 19%; in experiment [18], 0%. Besides, the “%Inh” value in experiment [19] and in [20] (setting [21]) was 0% in each case.
`CC(=O)Nc1nc2cnc(Nc3cc(NC(=O)c4cccc(CC(C)(C)C#N)c4)ccc3C)nc2s1`: the “%Inh” value in [1] amounted to 5%; in [2] it was 0%; in [3], 100%; in [4] it was 97.2%; in experiment [5] it was 26%; in experiment [6], 2%. In addition, the “%Inh” value is recorded as 0% in experiment [7]; 0% in [8]; 0% in experiment [9]; 0% in experiment [10]; 31% in experiment [11] (setting [21]); 0% in [12]. The “%Inh” value was found to be 0% in experiment [13]; 30% in [14]; 0% in experiment [15]; 84% in [16]; 65% in [17]; 54% in experiment [18]. The “%Inh” value in experiment [19] turned out to be 21%; in [20] (setting [21]), 38%.
As for `COc1cccc(OC)c1C(=O)Nc1cccc(-c2nn3ccccc3c2-c2ccnc(Nc3cccc(F)c3)n2)c1` [GSK361065], the “%Inh” value in experiment [1] is given as 0%; in experiment [2], 16%; in experiment [3], 99.3%; in [4], 57%; in experiment [5], 0%; in experiment [6], 84%. Besides, the “%Inh” value in experiment [7] was determined as 2%; in experiment [8] it was 12%; in experiment [9] it was 12%; in experiment [10], 0%; in experiment [11] (1 µM) it was 24%; in experiment [12] it was 0%. In addition, the “%Inh” value in experiment [13] was determined as 91.7%; in [14], 0%; in experiment [15] it was 4%; in experiment [16], 11%; in experiment [17], 0%; in experiment [18] it was 0%. Further, the “%Inh” value in experiment [19] and in experiment [20] (1 µM) was 11% each time.
In the case of `c1ccc(Oc2ccc(Nc3ccnc4ccc(-c5ccccn5)cc34)cc2)cc1` [GW407034], the “%Inh” value in experiment [1] came out at 0%; in [2] it was 0%; in [3] it was 14%; in experiment [4] it was 0%; in [5], 49%; in experiment [6], 15%. Moreover, the “%Inh” value came to 0% in experiment [7]; 0% in [8]; 0% in experiment [9]; 24% in [10]; 0% in experiment [11] (setting [21]); 0% in experiment [12]. Moreover, the “%Inh” value turned out to be 82% in experiment [13]; 0% in experiment [14]; 31% in [15]; 13% in experiment [16]; 0% in experiment [17]; 7% in [18]. Besides, the “%Inh” value in [19] amounted to 90.6%; in experiment [20] (setting [21]), 2%.
Take `CC(C)S(=O)(=O)N1CCN(Cc2ccc3c(c2)nc(NC(=O)c2ccsc2)n3C[C@H](O)c2ccccc2)CC1` [GW635815]: the “%Inh” value in [1] amounted to 0%; in experiment [2] it was 9%; in [3], 46%; in [4], 19%; in experiment [5] it was 69%; in experiment [6], 0%. For the same compound, the “%Inh” value was found to be 0% in [7]; 72% in [8]; 11% in experiment [9]; 48% in experiment [10]; 70% in experiment [11] (setting [21]); 21% in [12]. The “%Inh” value stood at 20% in experiment [13]; 1% in experiment [14]; 0% in [15]; 0% in experiment [16]; 11% in [17]; 15% in [18]. The “%Inh” value in experiment [19] amounted to 0%; in [20] (setting [21]), 7%.
Regarding `Cl.Cl.NC[C@H](CC1CCCCC1)NC(=O)c1ccc(-c2ccnc3[nH]ccc23)s1` [GSK1581428], the “%Inh” value turned out to be 17% in [1]; 0% in experiment [2]; 0% in [3]; 8% in [4]; 85% in experiment [5]; 100% in experiment [6]. The “%Inh” value is 99.7% in experiment [7]; 94.9% in [8]; 0% in experiment [9]; 54% in [10]; 27% in [11] (setting [21]); 80% in [12]. The “%Inh” value in experiment [13] is recorded as 28%; in [14], 0%; in experiment [15], 7%; in [16], 0%; in experiment [17], 17%; in experiment [18], 5%. Moreover, the “%Inh” value was found to be 0% in [19] and 27% in experiment [20] (setting [21]).
In the case of `COc1cccc(CNC(=O)NC2CCN(c3ccnc(Nc4cc(OC)c(OC)c(OC)c4)n3)C2)c1` (stereo not shown) [GSK1379765], the “%Inh” value in [1] was 8%; in experiment [2], 0%; in [3], 1%; in experiment [4] it was 19%; in experiment [5], 61%; in experiment [6], 69%. For the same compound, the “%Inh” value in [7] came out at 0%; in experiment [8], 0%; in experiment [9], 0%; in [10], 19%; in [11] (setting [21]), 17%; in experiment [12] it was 9%. The “%Inh” value in experiment [13] stood at 28%; in experiment [14], 0%; in experiment [15] it was 11%; in experiment [16], 30%; in experiment [17], 0%; in experiment [18] it was 3%. Besides, the results for the “%Inh” value in experiment [19] and in [20] (setting [21]) were 0% and 15%, respectively.
`COc1ccc(Nc2nccc(N3CCC(NC(=O)c4cccc(C#N)c4)C3)n2)cc1` (stereo not shown) [GSK1379730]: the “%Inh” value is recorded as 0% in experiment [1]; 0% in [2]; 0% in experiment [3]; 12% in experiment [4]; 40% in experiment [5]; 0% in [6]. Further, the “%Inh” value in experiment [7] is on record as 0%; in experiment [8], 2%; in experiment [9], 0%; in experiment [10] it was 22%; in experiment [11] (setting [21]), 39%; in [12] it was 0%. Further, the “%Inh” value in [13] turned out to be 29%; in experiment [14] it was 0%; in experiment [15], 27%; in experiment [16] it was 0%; in [17], 0%; in [18], 0%. Besides, the results for the “%Inh” value in [19] and in [20] (setting [21]) were 12% and 0%, respectively.
For `C[C@@H](Oc1cc(-n2cnc3cc(-c4ccncc4)ccc32)sc1C(N)=O)c1ccccc1Cl` [GSK479719], the “%Inh” value in experiment [1] worked out at 3%; in [2], 0%; in experiment [3], 0%; in experiment [4] it was 0%; in [5], 0%; in experiment [6], 0%. Further, the “%Inh” value is given as 0% in experiment [7]; 0% in experiment [8]; 0% in experiment [9]; 57% in experiment [10]; 18% in experiment [11] (setting [21]); 31% in [12]. Besides, the “%Inh” value was found to be 28% in experiment [13]; 18% in [14]; 0% in experiment [15]; 29% in experiment [16]; 100% in experiment [17]; 21% in [18]. Also, the results for the “%Inh” value in experiment [19] and in [20] (setting [21]) were 0% and 29%, respectively.
In the case of `CS(=O)(=O)Nc1ccc(-c2ccnc3[nH]ccc23)cc1` [GSK993273], the “%Inh” value in experiment [1] was determined as 0%; in experiment [2] it was 0%; in experiment [3], 0%; in experiment [4] it was 0%; in [5] it was 83%; in experiment [6], 13%. Moreover, the “%Inh” value was found to be 51% in experiment [7]; 99.2% in experiment [8]; 20% in experiment [9]; 88% in experiment [10]; 84% in experiment [11] (setting [21]); 44% in experiment [12]. The “%Inh” value is on record as 17% in experiment [13]; 1% in [14]; 19% in [15]; 0% in experiment [16]; 0% in [17]; 20% in experiment [18]. Moreover, the figures for the “%Inh” value in experiment [19] and in experiment [20] (setting [21]) were 0% and 6%, respectively.
As to `CCNCC(Cc1ccccc1)NC(=O)c1cc(Br)c(-c2ccnc3[nH]ccc23)s1.Cl.Cl` (stereo not shown) [GSK1383280], the “%Inh” value in [1] amounted to 0%; in [2], 40%; in experiment [3] it was 8%; in experiment [4], 18%; in [5] it was 11%; in experiment [6] it was 90%. Besides, the “%Inh” value in [7] turned out to be 23%; in experiment [8], 0%; in [9] it was 0%; in experiment [10], 37%; in [11] (setting [21]), 53%; in [12], 31%. In addition, the “%Inh” value was determined as 28% in [13]; 0% in [14]; 25% in experiment [15]; 24% in experiment [16]; 45% in experiment [17]; 0% in experiment [18]. In addition, the “%Inh” value in experiment [19] was 0%; in experiment [20] (setting [21]) it was 7%.
